Experimental data: the antibiotic and cytotoxicity screens of Wong et al. (2023)
The campaign covered roughly 39,000 compounds. About 3,300 (8.5%) were called active. The full list was thinned out, with actives kept by preference.

test system: HepG2; experiment: cytotoxicity call (relative viability < 0.9); conditions: 10 µM

Structure (SMILES)	cytotoxicity call
O=C1[C@@H]2[C@H](C(=O)N1c1ccccc1)C13COC[C@H](c4ccccc4)N1C(=O)C2(C(=O)NCCc1c[nH]c2ccccc12)O3 (stereo not given in full)	inactive
Clc1ccc2c(c1)CCc1cccnc1C2=C1CCNCC1	active
C[C@H]1CN([C@@H](C)CO)C(=O)CCCn2nncc2CO[C@H]1CN(C)S(=O)(=O)c1ccc(Oc2ccccc2)nc1	inactive
C[C@@H]1CN([C@@H](C)CO)C(=O)Cc2cc(NC(=O)Nc3ccccc3)ccc2O[C@@H]1CN(C)Cc1ccc(-c2ccccc2)cc1	inactive
C[C@@H]1CN([C@@H](C)CO)C(=O)c2ccccc2-c2ccccc2CO[C@@H]1CN(C)C(=O)Nc1ccc(-c2ccccc2)cc1	inactive
COc1ccc(CN(C)C[C@H]2OCCCC[C@H](C)Oc3ccc(NC(=O)Nc4cccc5ccccc45)cc3C(=O)N([C@@H](C)CO)C[C@H]2C)cc1	inactive
C[C@@H]1CN([C@@H](C)CO)C(=O)Cc2cc(NC(=O)Nc3cccc4ccccc34)ccc2O[C@H]1CN(C)Cc1ccc(-c2ccccc2)cc1	inactive
C[C@@H]1CN([C@H](C)CO)C(=O)CCCn2nncc2CO[C@@H]1CN(C)C(=O)Nc1ccccc1C(F)(F)F	inactive
C[C@@H]1CN([C@@H](C)CO)C(=O)c2cc(NC(=O)C3CC3)ccc2O[C@H]1CN(C)S(=O)(=O)c1ccc(Cl)cc1	inactive
Cc1cc(=O)oc2cc(O[C@H]3O[C@@H](CO)[C@@H](O)[C@@H](O)[C@@H]3O)ccc12	inactive
O=C(N[C@@H]1CC=CC[C@H](CC(=O)N(CCO)Cc2ccccc2)C(=O)N[C@@H](Cc2ccccc2)COC1=O)OCC1c2ccccc2-c2ccccc21	inactive
NC[C@H](c1ccccc1Cl)N1CCOCC1	inactive
O=C1O[C@@H](c2ccccc2)[C@@H](c2ccccc2)N2[C@@H](c3ccccc3OCCO)[C@]3(C(=O)Nc4ccc(C#CC5(O)CCCCCC5)cc43)[C@@H](C(=O)O)[C@H]12	inactive
COc1ccc(-c2coc3c(O)c(O)c(OC)cc3c2=O)cc1	active
C[C@@H]1CN([C@H](C)CO)C(=O)c2cc(NC(=O)Cc3cn(C)c4ccccc34)ccc2O[C@H]1CN(C)Cc1ccc(Cl)c(Cl)c1	inactive
C[C@@H]1CCCCO[C@@H](CN(C)S(=O)(=O)c2ccc(F)cc2)[C@H](C)CN([C@H](C)CO)C(=O)c2cc(NC(=O)Cc3ccccc3)ccc2O1	inactive
Cc1c(CN2CCN(C(=O)[C@H](C)O)CC2)sc2c(N3CCOCC3)nc(-c3cnc(N)nc3)nc12	active
